Experimental data from PubChem BioAssay AID2391 (Southern Research Specialized Biocontainment Screening …, 2010).
Hit rate of the full screen: of about 310,000 compounds, about 410 (0.13%) were called active. Roughly 2% stayed inconclusive and do not appear here. How the calls were made is not given here. These entries were drawn from the full list. Potency and affinity values are given separately.

Test: inhibition of RSV-induced cytopathic effect – HEp-2 cells, primary 10 µM value included (AID 2391)
Conditions: at 10 µM, hits give high values

CPE inhibition, inactive:
CC(=O)c1ccc(OCCCC(=O)Nc2ccc(S(=O)(=O)N3CCOCC3)cc2)cc1 14.5%
COc1ccc(C(=O)Nc2nc3ccccc3s2)c(OC)c1 9.57%
COc1ccc(C(=O)Nc2nc3ccccc3s2)cc1 4.56%
COc1ccc(C(C)=O)cc1CSc1nc2ccccc2c(=O)n1-c1ccccc1 3.07%
Cc1c(C(=O)O)oc2c1ccc1ccccc12 9.18%
COc1ccccc1OCC(=O)Nc1ccc2c(c1)OCO2 1.74%
COC(=O)CN1C(c2ccc(Cl)cc2)=Nc2ccc(Cl)cc2C1c1ccccc1 (stereo not given) 11.1%
O=C1CN2C(=Nc3ccc(Br)cc3C2c2ccccc2)CCN1 (stereo not given) -0.32%
CCc1ccc(CNC(=O)c2ccc(OC3CCN(C(C)=O)CC3)c(OC)c2)nc1 1.43%
Cc1cc(C)c(NC(=O)c2cccc(NC(=O)c3ccco3)c2)c(C)c1 2.64%
NC(=O)CSc1nnc(Cn2c(=O)sc3ccccc32)n1-c1cccc(Cl)c1 2.54%
O=C(O)CSc1nnc(Cn2c(=O)sc3ccccc32)n1-c1cccc(Cl)c1 0.38%
Cc1ccc(N2CCN(c3ccc(NC(=O)CCC(=O)O)cc3)CC2)cc1 -0.44%
CCCOc1ccc(NC(=O)c2cc3cc(C)ccc3[nH]2)cc1 -0.27%
Cc1cc(C)c(NC(=O)c2ccc(S(=O)(=O)N3CCOCC3)cc2)c(C)c1 1.1%
CC(=O)c1ccc2c(c1)C1C=CCC1C(c1ccncc1)N2 (stereo not given) -0.18%
Cc1cc(C)c2c(c1)[C@@H]1C=CC[C@@H]1[C@H](c1ccc(S(=O)(=O)N3CCOCC3)cc1)N2 0.17%
O=C(O)c1cc(Cl)c2c(c1)[C@@H]1C=CC[C@@H]1[C@H](c1ccc(S(=O)(=O)N3CCOCC3)cc1)N2 0.29%
COc1ccc(N(CC(=O)Nc2ccc(F)cc2F)S(=O)(=O)c2c(C)nn(C)c2C)cc1 -1.28%
Cc1cc(-n2c(C)cc(C(=O)CN3C(=O)NC4(CCCCC4C)C3=O)c2C)no1 (stereo not given) 1.72%
COc1ccc(N2CCN(c3nc4c(c(=O)n(C)c(=O)n4C)n3CCCc3ccccc3)CC2)cc1 -1.29%
CCOC(=O)C[C@H]1c2ccccc2S(=O)(=O)N1Cc1cc(OC)c(OC)c(OC)c1 1.62%
Cc1ccccc1NC(=S)NCCc1ccc(S(N)(=O)=O)cc1 1.91%
Cc1ccc(C)c(S(=O)(=O)N2CCCCC2CCNC(=O)C(=O)NC2CC2)c1 (stereo not given) -1.15%
Cc1ccc(S(=O)(=O)N2CCCCC2CCNC(=O)C(=O)NC2CC2)cc1 (stereo not given) 0.46%
